Compound activity: PubChem BioAssay, National Center for Advancing Translational Sciences (NCATS)
In the library only some 7.9% were active in any assay of this set; here they are far more common.
Lassa entry inh – inhibitors of Lassa virus binding or cell entry; Lassa virus pseudotype entry inhibition, cell reporter; actives 1.2% (n = 300,000); AID 540256; Potency, µM (titrated, usually from 37.9 µM), actives largely listed as inhibitors; calls by dose curve; tested in HEK293 cells; further: nearly all actives have a fitted effect of over 50% in size
HCV inhibitor – inhibitors of hepatitis C virus infection. Huh7.5.1 HCVcc-Cre infection, luciferase reporter, 44 h. Potency, µM (top dose mostly 41.8 µM), actives largely listed as inhibitors. actives 3.4% (n = 340,000). AID 651820; active means well fitted inhibition curve with a large enough effect; inconclusive means small, poorly fitted or top-dose-only effect, or another doubt; inactive means no such curve, though single readings can be large or run the other way
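After 44 h co-culture of compound, cells and HCVcc-Cre (~0.5 moi), substrate is added for 15 min at room temperature and luciferase measured over 15 sec. Cells were seeded at 1,000/well and pre-cultured 4 h.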
HCMV inh – blocks human cytomegalovirus replication. HFF cells, HCMV-luciferase reporter, 72 h; hits give low values. activity change, negative = inhibition, % at 57.5 µM. actives 4.5% (n = 410,000); in the data active means activity change below about -60%; inconclusive means no clear call, values can overlap the other calls; inactive means above about -39%
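Cell-based, HFFs, 1000 cells/well, 16 h 37C; cpds in DMSO + HCMV-luc, MOI 1 PFU/cell; 72 h 37C; OneGlo luminescence after 5 min RT; norm. to buffer vs Salinomycin 10uM.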
FMDV inh – antivirals against foot and mouth disease virus; FMDV antiviral cell-based qHTS; actives 1.2% (n = 410,000); Potency, µM (highest dose often 57.9 µM), hits mostly inhibitors; AID 1159524; calls by dose curve; tested in HEK293T cells; further: read-out not given here; nearly all actives have a fitted effect of over 45% in size
Marburg entry inh – Marburg virus entry inhibition; Marburg virus pseudotyped entry inhibition, cell reporter; Potency, µM (series often up to 37.8 µM), actives largely listed as inhibitors; actives 1.8% (n = 300,000); calls by dose curve; tested in HEK293 cells
A number is an active result; i = inactive; ? = inconclusive; nt = no result shown; ! = a repeat was not active.

SMILES	Lassa entry inh	HCV inhibitor	HCMV inh	FMDV inh	Marburg entry inh
COc1ccc(Cl)cc1NC(=O)c1cc(S(=O)(=O)N2CCCC2)cn1C	nt	11µM	i	i	nt
Cc1c(C(=O)N(C)C(C)c2ccccn2)oc2c(F)cccc12 (configuration not stated)	i	i	i	i	?
O=C(c1ccc(Cl)c(S(=O)(=O)N2CCCC2)c1)N1CCN(c2ccc(F)cc2)CC1	?	?	-87	?	?
Cc1noc2ncnc(NCCc3ccccc3)c12	i	nt	?	?	nt
CCOC(=O)c1cnc(-n2nc(C)cc2C)nc1Nc1ccc(OC)cc1	?	11µM	i	i	?
COc1ccccc1Nc1nnc(SCC(=O)c2cc(C)n(CC3CCCO3)c2C)s1 (configuration not stated)	i	?	-76	i	i
Cc1c(C(=O)NCc2cccc(Br)c2)oc2ccc3c(c12)C(=O)CC(C)(C)O3	nt	nt	i	i	i
CC(=O)Nc1ccc(S(=O)(=O)N2CCC(C(=O)c3ccc(F)cc3)CC2)cc1	?	?	i	i	?
CC(=O)Oc1ccc(-c2csc(Nc3cccnc3)n2)cc1	i	?	-102	i	?
COc1cc(C2C3=C(COC3=O)Oc3cc4c(cc32)OCO4)ccc1O (configuration not stated)	i	i	i	i	i
COc1cccc([C@@H]2Oc3ccc(Br)cc3C(=O)[C@H]2OC(=O)Nc2cc(OC)c(OC)c(OC)c2)c1	nt	nt	nt	nt	i
O=C(Nc1nccs1)c1ccccc1Br	nt	i	i	i	nt
Cc1cc(-c2ccc(C)c(S(=O)(=O)NCCc3ccco3)c2)on1	nt	i	i	i	nt
O=C(NCc1ccc2c(c1)OCO2)Nc1ccc([N+](=O)[O-])cc1	i	?	-61	i	i
Cc1ccc(Cl)cc1N1CCN(C(=O)CSc2nnc3n2C(C)(C)Cc2ccccc2-3)CC1	?	?	i	13µM	12µM
Fc1ccc(CNc2ncnc3cc(Cl)ccc23)cc1	nt	10µM	?	?	nt
CC(C)CN1CCC2(CC1)CCN(C(=O)c1cnccn1)CC2	nt	nt	nt	i	nt
O=C(c1ccc(Cn2cc(Cl)c([N+](=O)[O-])n2)cc1)N1CCN(Cc2ccccc2)CC1	nt	11.2µM	i	?	nt
Cn1cnnc1Sc1ccc(/C=C/C(=O)c2ccc(O)cc2)cc1[N+](=O)[O-]	nt	i	-101	?	nt
COc1ccc(Nc2c3ccccc3nc3ccccc23)cc1	?	?	-102	?	?
Cc1ccc(CN2CCOc3ccc(CN4CCC(Oc5cccnc5)CC4)cc3C2)o1	nt	nt	nt	i	nt
CC(C)c1ccc(Cc2cn3cc(-c4cc5ccccc5oc4=O)nc3s2)cc1	i	nt	-78	i	?
COc1ccc(NC(=S)NC2CCN(Cc3ccccc3)CC2)cc1OC	i	i	i	i	?
O=[N+]([O-])c1nn(-c2ccc3c(c2)OCCO3)n(O)c1=NC1CCCC1	i	2.8µM	i	i	i
CC(C(=O)NCc1ccc(F)cc1)n1ccc2cc(S(=O)(=O)N3CCCC3)ccc21 (configuration not stated)	?	11.2µM	i	i	?
CC1=CC(C)(C(Cl)(Cl)Cl)C(C)=CC1=NO (configuration not stated)	nt	nt	-69.3	i	nt
COc1cccc(/C=C2\SC(=O)N(CCC(=O)NC3CCS(=O)(=O)C3)C2=O)c1 (configuration not stated)	nt	i	i	i	nt
CCCOc1ccc(-c2cccc(NS(=O)(=O)c3ccc(CC)cc3)c2)nn1	i	nt	i	i	nt
